Screening data (PubChem)
Only some compounds are listed: those with a hit (about 3% of all), similar ones and a draw of the others.
PMP22 txn: modulators of PMP22 gene transcription in S16 Schwann cells; S16 Pmp22-F2sN Schwann cells, FLuc/NLuc coincidence luminescence, 24 h; Potency, µM (highest dose often 57.5 µM), for the others: at the top dose activity change, negative = inhibition, hits mostly inhibitors; 43,000 compounds, 2% hits; AID 1508649; active = clear falling dose curves in both reporters; inconclusive = both reporters move, but less clearly or upward; inactive = either reporter flat; the % is the NLuc reporter signal
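Transcriptional readout in edited S16(c9) cells: two luciferases reported from the Pmp22 locus, measured in turn after 24 h compound incubation.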
p53null 32C kill: p53 null cell cytotoxicity, permissive temperature; H1299-neo p53 null cells, ATP luminescence, 24 h, 32C; Potency, µM (titrated, usually from 46.1 µM), for the others: at the highest dose activity change, negative = cytotoxicity, most hits filed as cytotoxic; 55,000 compounds, 0.62% hits;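 note: 0% = DMSO only and -100% = full killing by 100 µM tamoxifen; nearly all actives have a fitted effect of over 55% in size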
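Overnight 37C seeding (600 cells/well) of H1299-neo preceded a 24 hr, 32C exposure to compounds up to 46 uM. ATP levels, read by luminescence after 20 min at RT, indicated surviving cells.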
S16 F2sN tox: cytotoxicity in S16 Pmp22-F2sN Schwann cells | 43,000 compounds, 0.48% hits | S16 Pmp22-F2sN Schwann cells viability, CellTiter-Glo, 24 h | Potency, µM (highest dose often 57.5 µM), for the others: at the top dose activity change, negative = cytotoxicity, hits mostly cytotoxic | AID 1508642; note: nearly all actives have a fitted effect of over 65% in size
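Viability was measured by CellTiter-Glo luminescence (15 min, room temperature). This followed 24 h at 37 °C of compound exposure (23 nL pin transfer) in S16 Pmp22-F2sN Schwann cells, 500-1,000 per well.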
mTORC1 inh: mTORC1 pathway inhibition measured by phospho-rpS6 | 44,000 compounds, 0.78% hits | AID 493208 | Potency, µM (titrated, usually from 38.3 µM), for the others: top-dose activity change, negative = inhibition, usual class: inhibitors | Tsc2-/- p53-/- MEF, phospho-rpS6 immunofluorescence/PI, 24 h;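 note: plate controls were DMSO for no effect and rapamycin for full effect; nearly all actives have a fitted effect of over 50% in size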
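Readout is phospho-S6 Alexa 488 signal normalized to PI per well, reported as % active cells with thresholds set from rapamycin (7.5 nM) and DMSO controls. Cells: Tsc2-/-, p53-/- MEFs, 24 hrs compound at 37 C; PI cell number serves as viability.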
p53null 39C tox: p53 null cell cytotoxicity, nonpermissive temperature | AID 904 | Potency, µM (series often up to 46.1 µM), inactives show top-dose activity, negative = cell killing, most hits filed as cytotoxic | H1299 p53-null (neo) cells, 39C, ATPlite viability, 24 h | 55,000 compounds, 0.97% hits;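 note: 0% = DMSO only and -100% = full killing by 100 µM tamoxifen; nearly all actives have a fitted effect of over 50% in size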
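H1299 lung cancer cells, p53-null (H1299-neo) or expressing p53 A138V (H1299-p53A138V), were plated overnight at 37C, then exposed to compounds at up to 46 uM for 24 hr at 39C. Viability was read by ATP-based luminescence.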
SKOV3 invasion: ovarian cancer metastasis inhibition, 3D TME model; SKOV3ip1-GFP adhesion/invasion on 3D omental model, fluorescence; AID 1963576; 46,000 compounds, 0.1% hits; Potency, µM (titrated, usually from 45.8 µM), for the others: at the highest dose activity change, negative = inhibition, most hits filed as inhibitors;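 note: plate controls were DMSO wells for no effect and tomatine positive control wells for full effect; nearly all actives have a fitted effect of over 65% in size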
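Adhesion/invasion was scored as fixed GFP-labeled SKOV3ip1 cell counts (488/509 nm), normalized to DMSO and tomatine controls. Cancer cells in serum-free medium, with four compound doses (0.36-46 umol/L), sat 2 hr at RT then 16 hr at 37 C on a 48 hr fibroblast/mesothelial/ECM culture.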
Active calls of the source: *; i = inactive; ? = inconclusive; nt = no result shown. Unless noted, calls come from the whole dose curve; as a rule, active = well fitted curve in the direction sought with a large enough effect; inconclusive = small, poorly fitted or top-dose-only effect, or another doubt; inactive = no such curve, though single readings can be large; an effect the other way counts as inactive or inconclusive. Unless noted, % is set by controls: 0 for no effect and ±100 for the full control effect; potency is the fitted concentration of half-maximal effect.

SMILES | PMP22 txn | p53null 32C kill | S16 F2sN tox | mTORC1 inh | p53null 39C tox | SKOV3 invasion
Cc1cccc(Cn2c(Cc3ccccc3)nc3ccccc32)c1 | -3% | 51% | 13% | 2% | 20µM* | -2%
CCOc1ccc(C2=C(C(=O)CC)Sc3nncn3N2C(=O)CC)cc1 | ? | 13µM* | ? | ? | ? | -19%
Cc1ccc(CCNc2ncnc3onc(-c4ccc(Cl)cc4)c23)cc1 | ? | -6% | -17% | 2% | ? | i
O=C1c2ccccc2C(=O)C1c1ccnc2ccccc12 | nt | ? | nt | nt | 16µM* | nt
CS(=O)(=O)N1CCN(Cc2cc3nc(-c4cccc5[nH]ncc45)nc(N4CCOCC4)c3s2)CC1 | nt | nt | nt | nt | nt | -14%
COc1cc(Nc2ncc(F)c(Nc3ccc4c(n3)N(COP(=O)(O)O)C(=O)C(C)(C)O4)n2)cc(OC)c1OC | nt | nt | nt | nt | nt | 2%
C=C1C(=CC=C2CCC[C@]3(C)[C@@H]([C@H](C)CCCC(C)(C)O)CC[C@@H]23)C[C@@H](O)C[C@@H]1O | nt | nt | nt | nt | nt | 0%
COc1ccc(-c2nnc(SC(C)C(=O)O)o2)cc1 (centres undefined) | 4% | ? | -1% | 1% | 16µM* | i
Nc1ccc2oc(-c3ccccc3Br)nc2c1 | ? | ? | -2% | -2% | 13µM* | 3%
COc1ccc(NC(=O)C(NC(=O)/C=C\c2ccc3c(c2)OCO3)c2ccccc2)cc1 (centres undefined) | -24% | 1% | -28% | 10µM* | 15% | ?
CNC1CCC(N(Cc2cccc(-c3ccncc3)c2)C(=O)c2sc3ccccc3c2Cl)CC1 (centres undefined) | nt | nt | nt | nt | nt | -22%
CCC1CN(C(=O)NCc2ccc(C)cc2)c2ccccc2O1 (centres undefined) | 2% | 19% | 3% | -22% | 3% | -1%
CCc1c(C)sc2c1CCN(Cc1cccc(F)c1)C2c1ccccc1 (centres undefined) | ? | 30% | 10µM* | 7% | ? | 21%
COC(=O)c1ccccc1NC(=O)C1CCCN(c2nnc(C)c3c(C)n(-c4ccccc4)nc23)C1 (centres undefined) | -1% | 2% | 12% | -6% | 21% | 0%
COc1ccc(-n2nc(C(N)=O)c3c2C(=O)N(c2ccc(N4CCCCC4=O)cc2)CC3)cc1 | nt | nt | nt | nt | nt | -29%
COC(=O)c1c(SCC(=O)Nc2ccccc2C(F)(F)F)[nH]c2ccc(Cl)cc2c1=O | -10% | -25% | 14% | -3% | 6.3µM* | 5%
CC1=C(C(=O)Nc2ccc(C)cc2C)C(c2cc(Br)ccc2F)n2ncc(C(=O)Nc3ccc(C)cc3)c2N1 (centres undefined) | ? | -15% | ? | 2.9µM* | ? | i
Cn1c(=O)c2c(nc(NCc3ccccc3)n2Cc2ccccc2Cl)n(C)c1=O | -3% | 2% | ? | 7% | -15% | i
NC(=O)c1ncn([C@@H]2O[C@H](CO)[C@@H](O)[C@@H]2O)c1N | nt | nt | nt | nt | nt | -15%
Cc1c(NC(=O)c2ccc(C(C)(C)C)cc2)cccc1-c1cn(C)c(=O)c(Nc2ccc(C(=O)N3CCOCC3)cc2)n1 | nt | nt | nt | nt | nt | -6%
O=C(O)c1ccc2c(c1)nc(Nc1cccc(Cl)c1)c1ccncc12 | nt | nt | nt | nt | nt | -5%
CC(C)C(C)C=CC(C)C1CCC2C3=CC=C4CC(O)CCC4(C)C3CCC21C (centres undefined) | nt | nt | nt | nt | nt | -5%
N#Cc1c(NC(=O)c2cccc3ccccc23)sc2c1CCCC2 | nt | nt | nt | nt | nt | 59%
COc1ccc2c(c1)CCc1c(C(=O)Nc3ccccc3C(F)(F)F)noc1-2 | nt | -11% | nt | 16% | -18% | 1%
Cc1cc(C)c(S(=O)(=O)N2CCN(Cc3nc4ccc(C)cc4o3)CC2)c(C)c1 | ? | 15% | -11% | 32% | 3% | -21%
SMILES | PMP22 txn | p53null 32C kill | S16 F2sN tox | mTORC1 inh | p53null 39C tox | SKOV3 invasion
CCOC(=O)c1c(NC(=O)c2ccc(S(=O)(=O)N(C)C)cc2)sc2c1CCN(C)C2 | ? | -1% | -7% | ? | -6% | ?
COc1ccc(-n2nc3c(N4CCCC(C(=O)NCc5ccc(C)cc5)C4)nnc(C)c3c2C)cc1 (centres undefined) | ? | ? | ? | -19% | 15% | 13µM*
CCOc1ccc(NC(=O)c2oc3ccccc3c2NC(=O)c2c(F)cccc2F)cc1 | -6% | -13% | -3% | -23% | 3% | i
COC(=O)CN1C(=O)C(C)(C)c2cc(S(=O)(=O)Nc3ccc(Br)cc3F)ccc21 | 30% | 2% | 5% | 13µM* | -1% | -13%
Cc1ccc(C)c(Nc2nn3c(=O)c4ccc(C(=O)NCCC5=CCCCC5)cc4nc3s2)c1 | ? | -16% | 2% | -5% | -26% | 10%
COc1ccccc1N1CCN(C(=O)CSc2nc(-c3ccc(C(C)C)cc3)no2)CC1 | ? | ? | 0% | 0% | ? | -1%
COc1cc(NC(=O)c2cc(-c3ccccc3O)no2)cc(OC)c1OC | ? | -7% | ? | 9% | ? | -37%
Clc1ccc(CSc2nc3ncccc3[nH]2)cc1 | ? | 10µM* | -4% | -7% | ? | 3%
CCCOc1ccc(C(=O)Nc2cccc(NC(=O)c3ccc(Cl)cc3Cl)c2)cc1 | ? | ? | 14µM* | -10% | ? | ?
CNc1nccc(-c2cccnc2Oc2cc(C(=O)Nc3cccc(C(F)(F)F)c3)ccc2C)n1 | nt | nt | nt | nt | nt | -1%
COC(=O)C1=C(C)N=C2SCCC(=O)N2C1c1ccc(OCc2ccccc2)c(OC)c1 (centres undefined) | -7% | 3% | 15% | -1% | -11% | -5%
CCCCN(CC)CCNC(=O)C1CCN(c2nnc(C)c3c(C)n(-c4ccc(C)cc4)nc23)CC1 | ? | 19% | ? | 15µM* | -21% | ?
Cc1cccc(OCc2ccc(-c3nc(C#N)c(NCCN(C)C)o3)o2)c1 | ? | 2% | ? | 5.2µM* | -18% | -16%
Cc1ccc(-c2nnc(NC(=O)c3ccc4c(c3)OCCO4)o2)c(C)c1 | ? | -15% | 2% | 3% | 25µM* | 3%
CCCCOC(=O)c1ccc(NC(=O)c2sc3nc(C)cc(C)c3c2N)cc1 | 2% | ? | 10% | 10µM* | ? | ?
